The results in this text go back to ChEMBL document CHEMBL1961873, “Compounds: GSK PKIS; Assays: Nanosyn kinase panel” (2012).

The target in assay [1] is Serine/threonine-protein kinase MARK2 (Homo sapiens) (UniProt Q7KZI7). The following applies: at 1 µM.
In assay [2] the target is PAS domain-containing serine/threonine-protein kinase (Homo sapiens) (UniProt Q96RG2). The note with it: at 0.1 µM.
Assay [3] shares this target. The following applies: at 1 µM.
The target in assay [4] is Phosphorylase b kinase gamma catalytic chain, skeletal muscle/heart isoform (Homo sapiens) (UniProt Q16816). The note with it: at 0.1 µM.
Chain of Phosphorylase b kinase gamma catalytic chain, skeletal muscle/heart isoform (Homo sapiens) (Q16816 whole entry, looked up, canonical isoform): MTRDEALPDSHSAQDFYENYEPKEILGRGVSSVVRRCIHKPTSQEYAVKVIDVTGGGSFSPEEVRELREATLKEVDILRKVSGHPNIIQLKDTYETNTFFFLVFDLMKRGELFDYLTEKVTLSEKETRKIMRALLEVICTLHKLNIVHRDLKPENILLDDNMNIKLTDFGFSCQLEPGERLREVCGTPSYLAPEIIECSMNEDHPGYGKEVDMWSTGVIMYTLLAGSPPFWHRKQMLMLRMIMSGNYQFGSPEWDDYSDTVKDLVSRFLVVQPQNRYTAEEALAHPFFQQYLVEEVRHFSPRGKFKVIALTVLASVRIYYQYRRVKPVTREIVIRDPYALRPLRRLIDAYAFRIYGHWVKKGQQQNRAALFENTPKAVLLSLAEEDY
For assay [5] the target is unchanged. The following applies: at 1 µM.
Assay [6] concerns the target T1, Phosphorylase b kinase gamma catalytic chain, liver/testis isoform (Homo sapiens) (UniProt P15735).
T1 sequence (whole entry): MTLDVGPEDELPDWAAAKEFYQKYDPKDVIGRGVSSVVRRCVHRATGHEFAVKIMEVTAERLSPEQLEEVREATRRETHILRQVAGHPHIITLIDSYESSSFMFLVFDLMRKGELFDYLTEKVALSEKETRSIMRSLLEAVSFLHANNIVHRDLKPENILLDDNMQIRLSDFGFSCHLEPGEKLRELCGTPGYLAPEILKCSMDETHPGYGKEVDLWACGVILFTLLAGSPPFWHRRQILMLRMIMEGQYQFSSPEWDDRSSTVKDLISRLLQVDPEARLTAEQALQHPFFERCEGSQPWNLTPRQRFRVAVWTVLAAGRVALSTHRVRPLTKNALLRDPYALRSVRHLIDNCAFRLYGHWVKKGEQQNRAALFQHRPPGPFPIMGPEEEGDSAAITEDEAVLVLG
The note with it: at 0.1 µM.

The target of assay [7] is T1, Phosphorylase b kinase gamma catalytic chain, liver/testis isoform (Homo sapiens). The note with it: at 1 µM.
The target of assay [8] is Serine/threonine-protein kinase pim-1 (Homo sapiens) (UniProt P11309). The note with it: at 0.1 µM.
Chain of Serine/threonine-protein kinase pim-1 (Homo sapiens) (P11309 whole entry, looked up): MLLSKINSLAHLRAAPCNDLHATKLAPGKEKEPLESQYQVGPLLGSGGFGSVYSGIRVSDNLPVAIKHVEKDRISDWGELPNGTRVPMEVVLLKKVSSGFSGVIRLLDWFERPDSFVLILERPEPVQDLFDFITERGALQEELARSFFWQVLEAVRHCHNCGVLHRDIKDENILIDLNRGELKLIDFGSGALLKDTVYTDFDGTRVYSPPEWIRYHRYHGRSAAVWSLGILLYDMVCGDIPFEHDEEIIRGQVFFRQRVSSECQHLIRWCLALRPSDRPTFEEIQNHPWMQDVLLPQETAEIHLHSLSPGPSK
Assay [9] shares this target. The following applies: at 1 µM.
For assay [10], the target named is Serine/threonine-protein kinase pim-2 (Homo sapiens) (UniProt Q9P1W9). The note with it: at 0.1 µM.
Chain of Serine/threonine-protein kinase pim-2 (Homo sapiens) (Q9P1W9 whole entry, looked up): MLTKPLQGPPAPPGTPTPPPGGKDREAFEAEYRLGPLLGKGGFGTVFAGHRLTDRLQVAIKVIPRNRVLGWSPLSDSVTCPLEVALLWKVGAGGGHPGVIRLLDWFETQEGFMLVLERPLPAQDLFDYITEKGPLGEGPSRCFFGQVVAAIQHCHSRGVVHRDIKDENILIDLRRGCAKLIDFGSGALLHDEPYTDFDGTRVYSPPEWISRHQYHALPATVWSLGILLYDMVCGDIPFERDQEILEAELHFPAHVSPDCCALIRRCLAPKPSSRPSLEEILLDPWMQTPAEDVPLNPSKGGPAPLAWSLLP
Assay [11] shares this target. The following applies: at 1 µM.
Assay [12] deals with Serine/threonine-protein kinase pim-3 (Homo sapiens) (UniProt Q86V86). The note with it: at 0.1 µM.
Assay [13] shares this target. The following applies: at 1 µM.
The target in assay [14] is T2, MAP kinase-activated protein kinase 5 (Homo sapiens) (UniProt Q8IW41).
T2 sequence (whole entry): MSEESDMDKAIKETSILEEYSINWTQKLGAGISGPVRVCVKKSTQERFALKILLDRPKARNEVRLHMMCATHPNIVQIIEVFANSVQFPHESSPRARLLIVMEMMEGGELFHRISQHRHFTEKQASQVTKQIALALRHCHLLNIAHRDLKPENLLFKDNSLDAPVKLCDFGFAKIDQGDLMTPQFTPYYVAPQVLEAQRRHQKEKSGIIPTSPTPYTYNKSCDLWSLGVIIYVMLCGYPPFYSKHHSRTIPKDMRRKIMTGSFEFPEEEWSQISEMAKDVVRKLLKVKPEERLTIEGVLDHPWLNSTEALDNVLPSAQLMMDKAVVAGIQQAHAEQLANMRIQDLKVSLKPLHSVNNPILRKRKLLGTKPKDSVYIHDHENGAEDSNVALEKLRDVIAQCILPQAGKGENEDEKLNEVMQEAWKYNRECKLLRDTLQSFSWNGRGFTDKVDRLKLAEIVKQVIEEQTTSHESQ
The following applies: at 0.1 µM.

Assay [15] addresses T2, MAP kinase-activated protein kinase 5 (Homo sapiens). The note with it: at 1 µM.
For assay [16], the target named is Serine/threonine-protein kinase SIK1 (Homo sapiens) (UniProt P57059). The following applies: at 0.1 µM.
Chain of Serine/threonine-protein kinase SIK1 (Homo sapiens) (P57059 whole entry): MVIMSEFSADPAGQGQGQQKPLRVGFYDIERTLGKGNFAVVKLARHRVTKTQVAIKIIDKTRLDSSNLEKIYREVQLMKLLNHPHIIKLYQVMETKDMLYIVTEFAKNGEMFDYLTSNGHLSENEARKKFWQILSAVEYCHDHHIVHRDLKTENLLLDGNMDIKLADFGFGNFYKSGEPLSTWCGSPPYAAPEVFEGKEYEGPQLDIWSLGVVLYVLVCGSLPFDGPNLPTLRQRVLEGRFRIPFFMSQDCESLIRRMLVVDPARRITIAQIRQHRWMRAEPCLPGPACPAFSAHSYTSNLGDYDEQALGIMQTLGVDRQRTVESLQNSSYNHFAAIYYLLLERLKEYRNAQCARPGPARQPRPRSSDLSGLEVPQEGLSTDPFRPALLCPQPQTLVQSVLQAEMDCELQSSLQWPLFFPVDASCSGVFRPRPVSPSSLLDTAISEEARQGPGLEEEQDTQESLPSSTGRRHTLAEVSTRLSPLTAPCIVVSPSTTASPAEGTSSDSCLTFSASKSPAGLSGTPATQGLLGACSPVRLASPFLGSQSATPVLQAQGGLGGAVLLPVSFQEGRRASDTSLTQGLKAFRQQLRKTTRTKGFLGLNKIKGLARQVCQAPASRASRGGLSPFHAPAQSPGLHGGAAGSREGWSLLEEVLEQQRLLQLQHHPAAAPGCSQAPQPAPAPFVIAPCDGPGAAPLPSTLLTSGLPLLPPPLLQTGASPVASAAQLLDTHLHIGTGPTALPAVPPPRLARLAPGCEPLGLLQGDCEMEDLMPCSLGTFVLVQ
For assay [17] the target is unchanged. The following applies: at 1 µM.
In assay [18] the target is Serine/threonine-protein kinase SIK2 (Homo sapiens) (UniProt Q9H0K1). The following applies: at 0.1 µM.
Chain of Serine/threonine-protein kinase SIK2 (Homo sapiens) (Q9H0K1 whole entry, looked up): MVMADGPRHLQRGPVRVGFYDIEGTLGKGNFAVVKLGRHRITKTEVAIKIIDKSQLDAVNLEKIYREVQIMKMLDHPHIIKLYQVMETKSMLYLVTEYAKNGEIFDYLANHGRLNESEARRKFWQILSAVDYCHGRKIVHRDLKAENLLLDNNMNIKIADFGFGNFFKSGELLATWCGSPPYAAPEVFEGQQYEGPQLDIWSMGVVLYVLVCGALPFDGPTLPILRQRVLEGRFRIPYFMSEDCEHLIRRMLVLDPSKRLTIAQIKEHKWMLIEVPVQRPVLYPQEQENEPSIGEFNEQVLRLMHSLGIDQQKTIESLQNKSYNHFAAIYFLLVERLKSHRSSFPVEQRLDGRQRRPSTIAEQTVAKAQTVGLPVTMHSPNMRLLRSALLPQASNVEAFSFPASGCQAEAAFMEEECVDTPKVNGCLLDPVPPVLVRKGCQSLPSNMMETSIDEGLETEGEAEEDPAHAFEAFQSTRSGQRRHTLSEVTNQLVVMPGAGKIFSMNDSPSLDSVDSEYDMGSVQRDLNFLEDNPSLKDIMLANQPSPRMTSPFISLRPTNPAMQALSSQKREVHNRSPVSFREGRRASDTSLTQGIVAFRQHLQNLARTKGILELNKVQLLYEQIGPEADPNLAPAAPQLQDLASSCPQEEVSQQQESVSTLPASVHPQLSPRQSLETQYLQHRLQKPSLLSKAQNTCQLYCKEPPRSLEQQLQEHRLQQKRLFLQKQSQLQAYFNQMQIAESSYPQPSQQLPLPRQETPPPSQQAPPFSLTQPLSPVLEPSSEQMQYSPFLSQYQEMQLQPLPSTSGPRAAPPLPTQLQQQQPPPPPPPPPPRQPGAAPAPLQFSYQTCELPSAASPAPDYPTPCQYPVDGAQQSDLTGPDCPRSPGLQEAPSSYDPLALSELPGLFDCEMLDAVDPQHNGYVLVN
For assay [19] the target is unchanged. The note with it: at 1 µM.
Assay [20] addresses T3, Serine/threonine-protein kinase TBK1 (Homo sapiens) (UniProt Q9UHD2).
T3 sequence (whole entry): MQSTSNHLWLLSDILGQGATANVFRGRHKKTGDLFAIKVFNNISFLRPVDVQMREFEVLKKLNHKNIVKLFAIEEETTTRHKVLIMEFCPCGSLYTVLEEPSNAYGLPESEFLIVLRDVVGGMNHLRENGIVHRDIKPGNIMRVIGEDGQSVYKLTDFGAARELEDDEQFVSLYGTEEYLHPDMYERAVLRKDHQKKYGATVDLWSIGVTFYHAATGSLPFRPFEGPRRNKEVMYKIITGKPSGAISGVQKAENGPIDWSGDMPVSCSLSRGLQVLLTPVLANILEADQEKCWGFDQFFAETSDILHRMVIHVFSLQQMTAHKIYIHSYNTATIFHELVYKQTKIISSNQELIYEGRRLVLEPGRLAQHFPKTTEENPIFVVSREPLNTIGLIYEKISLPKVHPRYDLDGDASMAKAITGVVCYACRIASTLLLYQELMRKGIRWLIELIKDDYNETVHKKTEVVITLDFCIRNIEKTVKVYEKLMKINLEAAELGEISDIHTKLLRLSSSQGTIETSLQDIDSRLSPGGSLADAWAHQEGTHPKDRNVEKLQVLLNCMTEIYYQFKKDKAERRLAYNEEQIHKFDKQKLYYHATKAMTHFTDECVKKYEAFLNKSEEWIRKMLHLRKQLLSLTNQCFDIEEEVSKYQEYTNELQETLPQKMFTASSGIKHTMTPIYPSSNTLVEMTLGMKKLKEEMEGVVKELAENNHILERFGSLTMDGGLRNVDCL
The note with it: at 0.1 µM.

Chain of PAS domain-containing serine/threonine-protein kinase (Homo sapiens) (Q96RG2 whole entry, the tested form may be a part): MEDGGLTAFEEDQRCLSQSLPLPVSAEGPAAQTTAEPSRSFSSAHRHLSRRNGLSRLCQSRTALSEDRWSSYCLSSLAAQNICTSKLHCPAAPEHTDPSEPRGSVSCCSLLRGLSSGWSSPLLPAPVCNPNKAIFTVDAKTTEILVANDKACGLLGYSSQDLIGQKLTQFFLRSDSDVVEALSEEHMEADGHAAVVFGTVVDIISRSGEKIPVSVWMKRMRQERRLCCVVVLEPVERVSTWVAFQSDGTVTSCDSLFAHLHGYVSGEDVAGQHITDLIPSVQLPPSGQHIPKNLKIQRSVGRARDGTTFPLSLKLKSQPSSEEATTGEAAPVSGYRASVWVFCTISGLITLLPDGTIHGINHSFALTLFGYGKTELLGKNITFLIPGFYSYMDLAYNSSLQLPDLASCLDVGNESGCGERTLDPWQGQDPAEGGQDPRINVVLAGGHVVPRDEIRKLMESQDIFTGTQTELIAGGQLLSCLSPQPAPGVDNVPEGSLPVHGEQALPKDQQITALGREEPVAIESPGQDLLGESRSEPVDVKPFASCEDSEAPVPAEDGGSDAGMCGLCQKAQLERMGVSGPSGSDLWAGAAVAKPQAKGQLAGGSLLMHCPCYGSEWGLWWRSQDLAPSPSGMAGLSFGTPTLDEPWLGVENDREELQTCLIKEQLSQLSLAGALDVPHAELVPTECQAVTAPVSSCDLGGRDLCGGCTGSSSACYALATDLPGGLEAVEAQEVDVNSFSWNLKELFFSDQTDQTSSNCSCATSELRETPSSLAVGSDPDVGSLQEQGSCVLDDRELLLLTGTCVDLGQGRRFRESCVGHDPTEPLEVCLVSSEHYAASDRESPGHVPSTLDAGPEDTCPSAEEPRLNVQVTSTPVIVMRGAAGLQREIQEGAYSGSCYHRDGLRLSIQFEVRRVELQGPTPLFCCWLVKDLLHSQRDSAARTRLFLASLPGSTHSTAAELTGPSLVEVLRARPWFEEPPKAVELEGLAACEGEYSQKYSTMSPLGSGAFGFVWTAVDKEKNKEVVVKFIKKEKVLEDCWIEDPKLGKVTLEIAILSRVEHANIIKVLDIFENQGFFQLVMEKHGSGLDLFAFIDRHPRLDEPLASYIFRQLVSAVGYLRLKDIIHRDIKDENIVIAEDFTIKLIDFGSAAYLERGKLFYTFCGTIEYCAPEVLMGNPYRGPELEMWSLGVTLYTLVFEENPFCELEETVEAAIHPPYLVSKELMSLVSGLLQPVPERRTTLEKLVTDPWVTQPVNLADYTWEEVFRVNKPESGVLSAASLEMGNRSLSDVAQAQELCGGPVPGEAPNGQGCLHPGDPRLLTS

`COC(=O)c1ccc2c(c1)C(=Cc1cc(Br)c(O)c(Br)c1)C(=O)N2`: the inhibition in [1] is 4.91%; in assay [2], -1.3%; in [3], -0.51%; in assay [4], 0.67%; in [5], 7.49%; in assay [6], 4.41%. Also, the inhibition is 3.92% in [7]; 8.81% in [8]; 50.9% in assay [9]; 10.7% in assay [10]; 53.2% in [11]; 18.4% in [12]. Besides, the inhibition was found to be 64.3% in assay [13]; 0.85% in assay [14]; 2.43% in assay [15]; 8.54% in assay [16]; 14.4% in assay [17]; 3.66% in assay [18]. In addition, the results for the inhibition in assay [19] and in assay [20] were 9.93% and 1.23%, respectively.
In the case of `NS(=O)(=O)c1cccc(Nc2cc(-c3ccc(F)cc3)n[nH]2)c1`, the inhibition was determined as 9.04% in [1]; 0.67% in assay [2]; 2.88% in [3]; 2.8% in assay [4]; 14.5% in [5]; 4.37% in assay [6]. Besides, the inhibition in [7] was 8.84%; in assay [8], 1.38%; in assay [9], 1.68%; in assay [10], 0.15%; in assay [11] it was 1.85%; in [12], 2.44%. The inhibition in [13] turned out to be 5.79%; in assay [14] it was 1.15%; in assay [15] it was 2.81%; in [16] it was 7.9%; in [17], 33.8%; in assay [18], 11.7%. For the same compound, the results for the inhibition in [19] and in [20] were 37.9% and 2.64%, respectively.
With `CCn1c(-c2nonc2N)nc2ccc(F)cc21`, the inhibition is -0.64% in assay [1]; 1.69% in assay [2]; 0.49% in assay [3]; 6.81% in assay [4]; 7.3% in assay [5]; 7.81% in assay [6]. Moreover, the inhibition in assay [7] is 12.6%; in assay [8], 0.08%; in assay [9], 1.85%; in assay [10], -0.12%; in assay [11], 0.34%; in assay [12] it was -0.77%. Besides, the inhibition was determined as 4.99% in assay [13]; 2.78% in [14]; 4.45% in assay [15]; 4.96% in [16]; 8.41% in [17]; 7.14% in assay [18]. Also, the inhibition in [19] worked out at 12.5%; in assay [20], 5.18%.
For the compound `Nc1nccc(-c2c(-c3ccc(F)cc3)nn3cc(C(F)(F)F)ccc23)n1`, the inhibition in assay [1] was -0.77%; in [2], 0.89%; in [3], 0.42%; in [4] it was 3.63%; in [5], 3.94%; in assay [6], 0.86%. For the same compound, the inhibition in [7] is 0.54%; in assay [8], 0.21%; in assay [9], -0.89%; in [10] it was -0.09%; in [11], 0.77%; in assay [12] it was 0.74%. Also, the inhibition in [13] is 0.92%; in assay [14], 0.34%; in assay [15], 0.16%; in [16], -0.43%; in [17], 1.61%; in assay [18], -1.04%. The inhibition is -1.57% in assay [19] and -2.75% in assay [20].
With `NC(=O)c1sc(-n2cnc3ccccc32)cc1OCc1ccccc1Br`, the inhibition is 6.32% in [1]; -0.54% in assay [2]; -0.07% in assay [3]; 2.76% in assay [4]; 6.49% in assay [5]; 4.32% in assay [6]. The inhibition in [7] is 5.93%; in assay [8], 0.2%; in assay [9] it was 3.08%; in [10] it was -0.36%; in assay [11], 0.78%; in assay [12] it was -1.03%. Further, the inhibition in assay [13] stood at 3.81%; in [14] it was 1.15%; in assay [15], 0.91%; in assay [16] it was 4.47%; in assay [17], 13.6%; in assay [18], 3.55%. In addition, the inhibition in assay [19] turned out to be 9.83%; in assay [20], 0.38%.
Consider `Oc1cccc(-c2nc(-c3ccccc3)[nH]c2-c2ccncc2)c1`, for which the inhibition is 0.43% in [1]; 0.7% in [2]; 0.32% in assay [3]; 4.05% in assay [4]; 3.93% in assay [5]; 5.23% in assay [6]. Moreover, the inhibition is 4.95% in [7]; 0.8% in [8]; 2.57% in [9]; -0.34% in [10]; 0.33% in [11]; -1.73% in assay [12]. Also, the inhibition stood at 1.72% in [13]; 1.55% in assay [14]; 1.19% in [15]; 8.44% in [16]; 11.6% in assay [17]; 4.34% in assay [18]. The inhibition in assay [19] was 10.2%; in assay [20], 1.64%.
For the compound `CN(c1ccc(NC(=O)Nc2ccc(OC(F)(F)F)cc2)cc1)c1ccnc(Nc2cccc(S(N)(=O)=O)c2)n1`, the inhibition in [1] is -1.52%; in [2], 0.55%; in assay [3], 0.28%; in [4], 1.77%; in assay [5], 9.58%; in [6], 3.6%. Besides, the inhibition in [7] is 2.53%; in assay [8] it was 0.23%; in assay [9] it was -0.84%; in assay [10] it was 0.55%; in assay [11], 0.39%; in assay [12], 0.72%. Further, the inhibition was -1.83% in assay [13]; 0.88% in [14]; -0.8% in assay [15]; 3.04% in assay [16]; 7.29% in assay [17]; 0.98% in [18]. Besides, the inhibition was -0.49% in assay [19] and 0.04% in assay [20].

A word on the inhibition: it is the relative decrease from the control value, in per cent.
